# Reference: PubChem BioAssay (NCATS)
# Results filed as inconclusive are left out. Where a call stands in place of a potency, no number is given. Active and inactive are the calls of the source. The call rests on the fitted dose curve; in most records, active means well fitted curve in the direction sought with a large enough effect; inconclusive means small, poorly fitted or top-dose-only effect, or another doubt; inactive means no such curve, though single readings can be large; an effect the other way counts as inactive or inconclusive.
# Tests used:
# [1] = Cellular Toxicity (caspase-3) H-4-II-E (AID 663);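 further: cells exposed to compound for 16 hr before readout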
# Procedure, shortened: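 Rat hepatoma H-4-II-E cells (1500/well) plated 5 hr, then exposed to compound titrations for 16 hr at 37 °C. Caspase-Glo 3/7 luminescence read after 20 min at RT; data normalized to DMSO and 100 uM tamoxifen, AC50 from Hill fits.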
# [2] = Cellular Toxicity (caspase-3) Hek293 (AID 664);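 further: cells exposed to compound for 16 h at 37 °C before readout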
# Procedure, shortened: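 Activation of caspase-3/7 is measured as increased luminescence from cleaved peptide-aminoluciferin substrate in HEK293 cells treated 16 hours at 37 °C. AC50 values come from Hill-equation fits of concentration-response data.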
# [3] = Cellular Toxicity (caspase-3) N2a (AID 665);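 further: compound exposure lasted 16 h at 37 °C before readout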
# Procedure, shortened: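 Plated mouse neuroblastoma N2a cells received titrated compounds for 16 h in complete medium. Caspase activity was then detected with a peptide-aminoluciferin luminescent reagent.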
# [4] = Cellular Toxicity (caspase-3) NIH 3T3 (AID 666)
# Procedure, shortened: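 Concentration-response qHTS in NIH 3T3 mouse fibroblasts scores caspase-3/7 activation as rising luminescence after 16 hr compound exposure. Signals are scaled between DMSO-only and 100 uM tamoxifen.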
# [5] = Cellular Toxicity (caspase-3) Renal Proximal Tubule (AID 667);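 further: cells exposed to compound for 16 hours at 37 °C before detection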
# Procedure, shortened: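 Caspase-Glo 3/7 read-out, rat primary kidney proximal tubule cells. Compound exposure 16 h, 37 °C; detection after 1 h at RT. Activity scaled to DMSO and 10 uM staurosporine.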
# [6] = biological target: Cytochrome P450 3A4 (Homo sapiens) (UniProt P08684); assay: qHTS Assay for Inhibitors and Substrates of Cytochrome P450 3A4 (AID 884); further: series mostly up to about 57 µM; nearly all actives have a fitted effect of over 50% in size
# Chain of Cytochrome P450 3A4 (Homo sapiens) (P08684 whole entry, looked up): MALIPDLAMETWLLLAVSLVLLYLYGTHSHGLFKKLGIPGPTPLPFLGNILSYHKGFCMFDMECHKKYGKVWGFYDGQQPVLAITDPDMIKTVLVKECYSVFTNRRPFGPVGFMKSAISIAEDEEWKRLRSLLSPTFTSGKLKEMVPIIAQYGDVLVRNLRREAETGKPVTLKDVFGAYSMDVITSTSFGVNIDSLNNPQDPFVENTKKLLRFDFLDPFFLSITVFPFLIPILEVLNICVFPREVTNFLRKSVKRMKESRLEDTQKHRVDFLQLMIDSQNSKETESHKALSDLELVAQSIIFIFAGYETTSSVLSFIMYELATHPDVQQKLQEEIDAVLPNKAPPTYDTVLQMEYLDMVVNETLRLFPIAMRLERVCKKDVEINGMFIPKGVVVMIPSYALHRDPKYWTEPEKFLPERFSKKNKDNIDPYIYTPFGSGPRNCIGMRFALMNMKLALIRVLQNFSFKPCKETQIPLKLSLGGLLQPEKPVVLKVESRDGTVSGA
# Procedure, shortened: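 20 nM human CYP3A4 with 25 uM Luciferin-PPXE (at KM) in 200 mM KPO4, preincubated 10 min with compound; NADPH regeneration started a 60 min RT reaction. Luciferin detected by luminescence, normalized to 57 uM ketoconazole as full inhibition.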
# [7] = Cell Viability - LYMP2-001 (AID 921);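 further: series mostly up to about 92 µM; cells exposed to compound for 24 h at 37 °C; nearly all actives have a fitted effect of over 70% in size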
# Procedure, shortened: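 A lymphoblastoid cell line of human origin was treated with library compounds across a concentration series for 24 hours, and viable cell number was estimated from ATP-driven luciferase light output. Hill modeling gave AC50.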
# [8] = biological target: Guanine nucleotide-binding protein G(i) subunit alpha-1 (Homo sapiens) (UniProt P63096); assay: qHTS Assay for Inhibitors of RGS12 GoLoco Motif Activity (Green Fluorophore) (AID 879);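 further: negative values mean loss of peptide binding seen as reduced polarization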
# Chain of Guanine nucleotide-binding protein G(i) subunit alpha-1 (Homo sapiens) (P63096 whole entry, looked up): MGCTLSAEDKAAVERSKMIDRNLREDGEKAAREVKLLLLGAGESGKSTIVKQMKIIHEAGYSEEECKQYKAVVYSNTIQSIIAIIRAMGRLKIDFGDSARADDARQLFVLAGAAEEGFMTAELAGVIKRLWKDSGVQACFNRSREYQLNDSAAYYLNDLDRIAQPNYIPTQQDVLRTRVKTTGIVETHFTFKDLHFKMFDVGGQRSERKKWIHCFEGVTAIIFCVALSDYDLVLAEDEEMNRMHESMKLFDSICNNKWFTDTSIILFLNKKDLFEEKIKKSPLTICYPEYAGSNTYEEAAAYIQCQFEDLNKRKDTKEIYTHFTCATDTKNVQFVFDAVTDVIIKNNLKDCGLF
# Procedure, shortened: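 Fluorescence polarization assay: 50 nM Gαi1 with 10 nM FITC-labeled RGS12 GoLoco peptide in 10 mM Tris pH 7.5, 150 mM NaCl, 0.1 mM GDP, 0.05% NP40, 10 min at room temperature with compound.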
# [9] = biological target: Cytochrome P450 3A4 (Homo sapiens) (UniProt P08684); assay: qHTS Assay for Activators of Cytochrome P450 3A4 (AID 885); further: nearly all actives have a fitted effect of over 65% in size
# Procedure, shortened: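 20nM CYP3A4 + 25uM Luciferin-PPXE (=KM), 200mM KPO4; cpd 10 min RT; NADPH regen, 60 min RT; stop w/ detection buffer, 20 min; luminescence. Normalized to 57 uM ketoconazole.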
# [10] = Confirmation and Secondary Assay for Modulators of Hemoglobin Beta Chain Splicing at IVS2 654 locus (AID 910);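 further: HeLa cells stably carrying EGFP split by mutant beta-globin IVS2-654 intron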
# Procedure, shortened: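 HeLa cells stably expressing EGFP interrupted by β-globin IVS2-654 intron, seeded overnight in Opti-MEM/2% FCS, then treated 2 days at 37 °C. Restored splicing read as total peak GFP intensity per well by laser scanning cytometry (488 nm excitation, 500–520 nm emission); 500 nM antisense PNA as control.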
# [11] = biological target: Cytochrome P450 2C19 (Homo sapiens) (UniProt P33261); assay: qHTS Assay for Inhibitors and Substrates of Cytochrome P450 2C19 (AID 899); further: nearly all actives have a fitted effect of over 60% in size
# Chain of Cytochrome P450 2C19 (Homo sapiens) (P33261 whole entry, looked up): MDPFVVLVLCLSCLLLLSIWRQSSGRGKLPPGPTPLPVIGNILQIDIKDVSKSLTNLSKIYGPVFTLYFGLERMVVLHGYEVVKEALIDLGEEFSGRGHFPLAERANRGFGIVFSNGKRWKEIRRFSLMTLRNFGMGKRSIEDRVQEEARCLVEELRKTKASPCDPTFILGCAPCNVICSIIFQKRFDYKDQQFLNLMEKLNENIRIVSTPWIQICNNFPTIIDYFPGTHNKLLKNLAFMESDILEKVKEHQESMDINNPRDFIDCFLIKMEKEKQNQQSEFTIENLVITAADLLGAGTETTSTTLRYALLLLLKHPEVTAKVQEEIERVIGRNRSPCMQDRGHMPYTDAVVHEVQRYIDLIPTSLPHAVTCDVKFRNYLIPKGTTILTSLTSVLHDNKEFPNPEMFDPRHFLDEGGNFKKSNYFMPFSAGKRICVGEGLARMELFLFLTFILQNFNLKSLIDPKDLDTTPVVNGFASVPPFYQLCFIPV
# Procedure, shortened: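 Signal comes from luciferase acting on luciferin released by CYP2C19-mediated hydroxylation of Luciferin-H EGE, 10uM (KM). Assay mix: 5nM enzyme, 50mM KPO4; 60 min at 37C with NADPH regeneration. Data normalized against 57uM ketoconazole.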
# [12] = qHTS Assay for Identification of Small Molecule Agonists for Thrombopoietin (TPO) Signaling Pathway (AID 917)
# Procedure, shortened: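 IL-3-dependent murine pro-B Ba/F3 cells, stably transfected with human TPO receptor and GpIIb-promoter luciferase, are incubated 24 hrs at 37 C with test compound and 26 pM TPO; luciferase signal is read after 10 min at room temperature.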
# [13] = biological target: Muscarinic acetylcholine receptor M1 (Rattus norvegicus) (UniProt P08482); assay: qHTS Assay for Antagonists of Acetylcholine Muscarinic M1 Receptor: Measurement of IP-One Response (AID 944); further: nearly all actives have a fitted effect of over 75% in size
# Chain of Muscarinic acetylcholine receptor M1 (Rattus norvegicus) (P08482 whole entry, looked up): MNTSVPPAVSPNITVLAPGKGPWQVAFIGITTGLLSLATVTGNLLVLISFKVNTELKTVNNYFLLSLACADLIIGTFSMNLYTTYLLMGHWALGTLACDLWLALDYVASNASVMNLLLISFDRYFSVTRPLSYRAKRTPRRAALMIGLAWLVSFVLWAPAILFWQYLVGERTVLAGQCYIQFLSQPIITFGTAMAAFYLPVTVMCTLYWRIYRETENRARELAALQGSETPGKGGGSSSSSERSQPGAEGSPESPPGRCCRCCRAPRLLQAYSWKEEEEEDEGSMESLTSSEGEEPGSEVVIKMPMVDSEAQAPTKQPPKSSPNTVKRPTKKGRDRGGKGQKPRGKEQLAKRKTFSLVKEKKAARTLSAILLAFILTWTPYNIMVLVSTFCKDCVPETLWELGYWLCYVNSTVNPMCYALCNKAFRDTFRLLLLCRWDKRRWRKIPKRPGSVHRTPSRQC
# Procedure, shortened: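 Steps: plate transfected CHO-M1 cells overnight; add test compound, 10 min; add carbachol (200 nM, EC80) in stimulation buffer with LiCl; incubate 30 min; add labelled IP1 tracer and anti-IP1 antibody in lysis buffer; read HTRF after 10 min.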
# [14] = biological target: Muscarinic acetylcholine receptor M1 (Rattus norvegicus) (UniProt P08482); assay: qHTS Assay for Antagonists of Acetylcholine Muscarinic M1 Receptor: Kinetic Measurement of Intracellular Calcium Response (AID 943);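 further: Fluo-4 calcium signal as peak divided by basal fluorescence over 4 min; series mostly up to about 35 µM; nearly all actives have a fitted effect of over 75% in size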
# Procedure, shortened: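 Intracellular calcium flux, recorded with Fluo-4 in a kinetic plate reader, served as signal; the response to carbachol at EC80 (100 nM final) was taken as maximal over minimal fluorescence after a 10 min compound pre-incubation in rat M1-CHO cells.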
# [15] = biological target: Cytochrome P450 2C9 (Homo sapiens) (UniProt P11712); assay: qHTS Assay for Inhibitors and Substrates of Cytochrome P450 2C9 (AID 883); further: nearly all actives have a fitted effect of over 60% in size
# Chain of Cytochrome P450 2C9 (Homo sapiens) (P11712 whole entry, looked up): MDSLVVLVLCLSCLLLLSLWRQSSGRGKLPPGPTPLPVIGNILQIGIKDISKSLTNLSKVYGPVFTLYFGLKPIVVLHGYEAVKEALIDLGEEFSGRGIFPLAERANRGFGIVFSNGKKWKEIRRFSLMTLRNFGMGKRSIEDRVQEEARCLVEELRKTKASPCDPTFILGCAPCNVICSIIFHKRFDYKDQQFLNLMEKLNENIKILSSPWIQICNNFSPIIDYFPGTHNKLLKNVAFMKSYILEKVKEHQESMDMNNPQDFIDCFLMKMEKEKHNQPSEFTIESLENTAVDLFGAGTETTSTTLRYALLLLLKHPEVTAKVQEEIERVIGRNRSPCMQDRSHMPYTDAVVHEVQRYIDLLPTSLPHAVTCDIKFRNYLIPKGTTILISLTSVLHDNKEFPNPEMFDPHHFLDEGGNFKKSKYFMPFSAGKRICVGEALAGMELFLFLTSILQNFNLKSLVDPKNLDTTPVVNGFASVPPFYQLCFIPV
# Procedure, shortened: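 Signal: luciferase luminescence reporting luciferin produced by CYP2C9. Conditions: 10nM enzyme, Luciferin-H 100uM at KM, 25mM KPO4, 37C, 60 min NADPH-driven reaction. Reference: 57uM sulphaphenazole as 100% inhibition.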
# [16] = biological target: Cytochrome P450 2D6 (Homo sapiens) (UniProt P10635); assay: qHTS Assay for Inhibitors and Substrates of Cytochrome P450 2D6 (AID 891); further: nearly all actives have a fitted effect of over 60% in size; further: potency means the concentration at half of the fitted maximal effect
# Chain of Cytochrome P450 2D6 (Homo sapiens) (P10635 whole entry, looked up): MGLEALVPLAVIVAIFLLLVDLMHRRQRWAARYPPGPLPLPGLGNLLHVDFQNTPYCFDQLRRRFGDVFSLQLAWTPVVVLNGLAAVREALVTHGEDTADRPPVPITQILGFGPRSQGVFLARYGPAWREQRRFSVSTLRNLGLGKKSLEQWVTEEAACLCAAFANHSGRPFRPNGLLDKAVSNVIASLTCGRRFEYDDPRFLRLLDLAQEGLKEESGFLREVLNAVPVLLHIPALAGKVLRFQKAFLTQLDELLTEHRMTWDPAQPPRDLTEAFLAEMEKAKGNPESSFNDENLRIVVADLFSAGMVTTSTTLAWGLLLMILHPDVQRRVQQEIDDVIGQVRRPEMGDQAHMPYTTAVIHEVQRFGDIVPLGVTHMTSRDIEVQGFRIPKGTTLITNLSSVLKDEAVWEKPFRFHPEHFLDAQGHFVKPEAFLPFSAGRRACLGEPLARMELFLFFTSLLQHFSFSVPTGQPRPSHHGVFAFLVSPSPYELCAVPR
# Procedure, shortened: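 Human CYP2D6 (5 nM) with 30 uM Luciferin-ME EGE (at Km) in 100 mM KPO4, compound preincubated 10 min, then NADPH regeneration system for 60 min at room temperature. Luciferin read by luminescence; normalized to 1.43 uM quinidine.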
structure (smiles),measurement,setting,value
COc1ccccc1O,outcome,[1],inactive
same,outcome,[2],inactive
same,outcome,[3],inactive
same,outcome,[4],inactive
same,outcome,[5],inactive
same,Potency,[6],inactive
same,outcome,[7],inactive
CCN(CC)CCOC(=O)C1(C2CCCCC2)CCCCC1,outcome,[8],inactive
same,outcome,[9],inactive
same,outcome,[10],inactive
CC12CCC(CC1)C(C)(C)O2,outcome,[1],inactive
same,outcome,[2],inactive
same,outcome,[3],inactive
same,outcome,[4],inactive
same,outcome,[5],inactive
same,outcome,[10],inactive
same,outcome,[7],inactive
CC1=C(CC(=O)O)c2cc(F)ccc2/C1=C\c1ccc(S(C)(=O)=O)cc1,outcome,[8],inactive
same,outcome,[9],inactive
same,Potency,[11],inactive
same,outcome,[12],inactive
same,Potency,[13],inactive
C[C@]12C[C@H](O)[C@H]3[C@@H](CCC4=CC(=O)CC[C@@]43C)[C@@H]1CC[C@@H]2C(=O)CO,outcome,[1],inactive
same,outcome,[2],inactive
same,outcome,[3],inactive
same,outcome,[4],inactive
same,outcome,[5],inactive
same,outcome,[7],inactive
same,Potency,[14],inactive
same,Potency,[13],inactive
Nc1cc(=O)[nH]c(N)n1,outcome,[8],inactive
same,Potency,[15],inactive
same,Potency,[16],inactive
same,Potency,[11],inactive
same,outcome,[12],inactive
same,Potency,[14],inactive
same,Potency,[13],inactive
CN(C)CCC=C1c2ccccc2CCc2ccccc21,outcome,[1],inactive
same,outcome,[2],inactive
same,outcome,[3],inactive
same,outcome,[4],inactive
same,outcome,[5],inactive
same,outcome,[8],inactive
same,outcome,[9],inactive
same,outcome,[10],inactive
same,outcome,[12],inactive
CCN(CC)C(C)CN1c2ccccc2Sc2ccccc21 (centres undefined),outcome,[9],inactive
same,outcome,[10],inactive
CCCCN(CCCC)CCCOC(=O)c1ccc(N)cc1,outcome,[9],inactive
same,Potency,[16],0.0063 µM (active)
same,outcome,[10],inactive
C#CCN(C)Cc1ccccc1,outcome,[8],inactive
same,outcome,[12],inactive
same,Potency,[14],inactive
same,Potency,[13],inactive
CCCCCCCCCCCCCCCC(=O)NCCO,outcome,[8],inactive
same,outcome,[12],inactive
same,Potency,[13],inactive
c1ccc2c(CC3=NCCN3)cccc2c1,Potency,[16],7.94 µM (active)
same,outcome,[10],inactive
CC(CN(C)C)CN1c2ccccc2CCc2ccccc21 (centres undefined),outcome,[9],inactive
same,outcome,[10],inactive
NS(=O)(=O)c1cc2c(cc1Cl)NC(CSCc1ccccc1)=NS2(=O)=O,outcome,[9],inactive
same,outcome,[10],inactive
